# From PubChem BioAssay (EPA / NIEHS)
# Records with an inconclusive call do not appear. Active and inactive are the calls of the source. How the source made its calls, unless noted: active means hit-call score of the fitted dose curve at least 0.9, where 1 is the maximum; inconclusive means response in the unintended direction; inactive means score below 0.9.
# Assays:
# [1] = target: human CYP4F12, CYP4F12 (gene 66002) (UniProt Q9HCS2); assay: NVS_ADME_hCYP4F12: NovaScreen (NVS) CYP450-related Enzyme Activity (ADME) Assay for human CYP4F12 (AID 2283111)
# How it was run: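 Cell-free fluorescence assay of recombinant human CYP4F12 activity on a specific substrate, read 0.5 h after dosing. Primary screen in duplicate at 10 uM, then concentration series for actives; loss of signal fitted against acetonitrile negative control.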
# [2] = target: human Acetylcholinesterase (AChE), ACHE (gene 43) (UniProt P22303); assay: NVS_ENZ_hAChE: NovaScreen (NVS) Enzymatic Assay for human Acetylcholinesterase (AChE) (AID 2283129)
# How it was run: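 Cell-free colorimetric enzyme-activity assay; compounds read 0.33 hour after dosing, loss of signal vs DMSO baseline. Primary screen in duplicate at 25 uM single concentration, with active compounds retested in concentration series.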
# [3] = target: human AMP-activated Protein Kinase, alpha 1 (AMPKa1), PRKAA1 (gene 5562) (UniProt Q13131); assay: NVS_ENZ_hAMPKa1: NovaScreen (NVS) Enzymatic Assay for human AMP-activated Protein Kinase, alpha 1 (AMPKa1) (AID 2283130)
# How it was run: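 Recombinant human AMPKα1 activity was measured cell-free by fluorescent substrate conversion with electrophoretic mobility-shift separation, 1 h after dosing. Duplicate single-point screening was at 25 uM; actives (≥30% inhibition) were retested in concentration-response up to 50 uM.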
# [4] = target: human Fibroblast Growth Factor Receptor 1 (FGFR1), FGFR1 (gene 2260) (UniProt P11362); assay: NVS_ENZ_hFGFR1: NovaScreen (NVS) Enzymatic Assay for human Fibroblast Growth Factor Receptor 1 (FGFR1) (AID 2283159)
# How it was run: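 Cell-free recombinant kinase with fluorescent substrate, product separated by electrophoretic mobility shift; read 1 hour after dosing, loss of signal relative to DMSO. Initial screen in duplicate at 25 uM, actives followed in concentration series.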
# [5] = target: human Tyrosine Protein Kinase Receptor Tie-2 (Tie2), TEK (gene 7010) (UniProt Q02763); assay: NVS_ENZ_hTie2: NovaScreen (NVS) Enzymatic Assay for human Tyrosine Protein Kinase Receptor Tie-2 (Tie2) (AID 2283225)
# How it was run: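 Recombinant human Tie2 kinase activity was read cell-free by fluorescence with electrophoretic mobility shift, 1 hour after dosing. The screen used 25 uM in duplicate, then concentration-response up to 50 uM. Signal loss was scored against DMSO.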
# [6] = target: rat Acetylcholinesterase (AChE), Ache (gene 83817) (UniProt P37136); assay: NVS_ENZ_rAChE: NovaScreen (NVS) Enzymatic Assay for rat Acetylcholinesterase (AChE) (AID 2283233)
# How it was run: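 Rat brain membrane acetylcholinesterase activity measured colorimetrically 0.33 h after compound addition, loss of signal relative to DMSO. Primary screen in duplicate at 25 uM; actives re-run as concentration-response with 50 uM top concentration.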
# [7] = target: human Neonicotinoid receptor (NNR), CHRNA2 (gene 1135) (UniProt Q15822); assay: NVS_LGIC_hNNR_NBungSens: NovaScreen (NVS) Ligand-Gated Ion Channel Assay for human Neonicotinoid receptor (NNR) (AID 2283313)
# How it was run: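 Radioligand displacement on human neuroblastoma membranes, 2 h, filter-based scintillation counting. Primary screen in duplicate at 25 uM; chemicals passing threshold (e.g. 30% inhibition) run singleton concentration-response to 50 uM; loss of binding fitted versus DMSO.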
# [8] = target: Androgen receptor (Homo sapiens) (UniProt P10275); assay: ATG_AR_TRANS: Attagene TRANS-FACTORIAL HepG2 Assay for human Androgen Receptor (AR) (AID 2282973); conditions: HepG2 Attagene TRANS-FACTORIAL AR reporter transcription
# How it was run: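 Readout is reporter transcript abundance, quantified by fluorescent RT-PCR products separated on capillary electrophoresis. Human HepG2 liver cells carried transiently transfected NR-Gal4 chimera plus GAL4-UAS reporter constructs and were dosed for 24 h; activity scored upward versus DMSO.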
# [9] = Tanguay_ZF_120hpf_MUSC: Oregon State University Tanguay Lab 120 Hour Post-fertilization zebrafish Assay for Muscle Malformation (AID 2284401; active means hit-call score of the fitted dose curve at least 0.9, where 1 is the maximum; inactive means score below 0.9)
# How it was run: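 Dechorionated Tropical 5D wild-type zebrafish embryos exposed statically from 6 to 120 hpf at 28C, one per well, in 0.64% DMSO. Muscle malformation scored present/absent by brightfield microscopy at 120 hpf, fitted against DMSO.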
# Sequence of Androgen receptor (Homo sapiens) (P10275 whole entry, looked up, the tested form may be a part): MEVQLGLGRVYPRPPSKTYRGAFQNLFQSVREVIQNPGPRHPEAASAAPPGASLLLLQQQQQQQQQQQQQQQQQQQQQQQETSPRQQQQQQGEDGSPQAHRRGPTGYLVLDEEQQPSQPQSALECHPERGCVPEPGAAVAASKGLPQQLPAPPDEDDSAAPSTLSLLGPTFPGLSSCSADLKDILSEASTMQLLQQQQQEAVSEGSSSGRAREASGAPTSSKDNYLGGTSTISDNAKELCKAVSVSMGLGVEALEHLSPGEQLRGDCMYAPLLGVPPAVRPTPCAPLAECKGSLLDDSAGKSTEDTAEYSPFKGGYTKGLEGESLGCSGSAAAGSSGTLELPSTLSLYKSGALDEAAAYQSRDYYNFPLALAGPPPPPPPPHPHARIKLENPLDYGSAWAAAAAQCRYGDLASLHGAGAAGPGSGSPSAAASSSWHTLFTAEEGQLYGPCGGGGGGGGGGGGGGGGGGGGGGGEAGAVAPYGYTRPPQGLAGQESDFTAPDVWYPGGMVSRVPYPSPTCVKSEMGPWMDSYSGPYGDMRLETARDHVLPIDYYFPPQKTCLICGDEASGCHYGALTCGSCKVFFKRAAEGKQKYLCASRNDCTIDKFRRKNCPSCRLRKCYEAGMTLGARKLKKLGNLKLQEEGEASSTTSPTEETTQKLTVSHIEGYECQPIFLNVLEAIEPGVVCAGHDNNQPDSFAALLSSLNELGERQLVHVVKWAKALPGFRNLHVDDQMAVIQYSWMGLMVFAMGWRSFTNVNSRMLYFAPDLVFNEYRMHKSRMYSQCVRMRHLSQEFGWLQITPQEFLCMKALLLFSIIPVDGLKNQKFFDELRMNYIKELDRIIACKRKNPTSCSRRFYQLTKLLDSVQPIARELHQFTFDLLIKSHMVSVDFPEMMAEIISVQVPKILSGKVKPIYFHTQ
# Sequence of rat Acetylcholinesterase (AChE), Ache (gene 83817) (P37136 whole entry, looked up): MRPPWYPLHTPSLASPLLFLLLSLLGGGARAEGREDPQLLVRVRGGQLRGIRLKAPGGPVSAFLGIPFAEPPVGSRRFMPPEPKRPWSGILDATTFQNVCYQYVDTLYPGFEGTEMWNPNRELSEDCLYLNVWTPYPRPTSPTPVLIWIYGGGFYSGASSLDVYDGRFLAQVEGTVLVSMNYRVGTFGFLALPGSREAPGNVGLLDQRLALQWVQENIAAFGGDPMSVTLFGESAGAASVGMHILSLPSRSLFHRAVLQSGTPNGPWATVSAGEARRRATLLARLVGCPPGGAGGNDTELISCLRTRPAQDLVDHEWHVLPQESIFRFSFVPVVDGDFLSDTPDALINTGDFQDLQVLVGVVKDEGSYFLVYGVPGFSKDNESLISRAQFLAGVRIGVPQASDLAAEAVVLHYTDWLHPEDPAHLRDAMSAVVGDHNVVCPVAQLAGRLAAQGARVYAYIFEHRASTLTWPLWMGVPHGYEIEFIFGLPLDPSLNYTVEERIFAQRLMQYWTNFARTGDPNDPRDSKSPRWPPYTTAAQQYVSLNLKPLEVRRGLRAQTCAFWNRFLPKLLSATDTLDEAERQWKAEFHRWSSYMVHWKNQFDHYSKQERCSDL
# Sequence of human CYP4F12, CYP4F12 (gene 66002) (Q9HCS2 whole entry, looked up): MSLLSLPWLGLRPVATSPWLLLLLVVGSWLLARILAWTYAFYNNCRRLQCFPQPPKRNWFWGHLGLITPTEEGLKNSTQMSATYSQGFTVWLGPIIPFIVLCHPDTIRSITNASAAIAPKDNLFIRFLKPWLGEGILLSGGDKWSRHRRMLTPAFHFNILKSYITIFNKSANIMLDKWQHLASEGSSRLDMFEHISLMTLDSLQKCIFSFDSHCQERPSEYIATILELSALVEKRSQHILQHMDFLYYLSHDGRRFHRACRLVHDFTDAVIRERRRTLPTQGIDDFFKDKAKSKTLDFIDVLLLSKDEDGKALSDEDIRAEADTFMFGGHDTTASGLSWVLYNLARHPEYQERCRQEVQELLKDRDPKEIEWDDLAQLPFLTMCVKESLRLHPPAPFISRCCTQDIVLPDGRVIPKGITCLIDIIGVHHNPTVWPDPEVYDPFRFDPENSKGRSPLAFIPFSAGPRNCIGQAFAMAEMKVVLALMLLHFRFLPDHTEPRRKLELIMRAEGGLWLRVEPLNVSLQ
# Sequence of human Fibroblast Growth Factor Receptor 1 (FGFR1), FGFR1 (gene 2260) (P11362 whole entry, looked up): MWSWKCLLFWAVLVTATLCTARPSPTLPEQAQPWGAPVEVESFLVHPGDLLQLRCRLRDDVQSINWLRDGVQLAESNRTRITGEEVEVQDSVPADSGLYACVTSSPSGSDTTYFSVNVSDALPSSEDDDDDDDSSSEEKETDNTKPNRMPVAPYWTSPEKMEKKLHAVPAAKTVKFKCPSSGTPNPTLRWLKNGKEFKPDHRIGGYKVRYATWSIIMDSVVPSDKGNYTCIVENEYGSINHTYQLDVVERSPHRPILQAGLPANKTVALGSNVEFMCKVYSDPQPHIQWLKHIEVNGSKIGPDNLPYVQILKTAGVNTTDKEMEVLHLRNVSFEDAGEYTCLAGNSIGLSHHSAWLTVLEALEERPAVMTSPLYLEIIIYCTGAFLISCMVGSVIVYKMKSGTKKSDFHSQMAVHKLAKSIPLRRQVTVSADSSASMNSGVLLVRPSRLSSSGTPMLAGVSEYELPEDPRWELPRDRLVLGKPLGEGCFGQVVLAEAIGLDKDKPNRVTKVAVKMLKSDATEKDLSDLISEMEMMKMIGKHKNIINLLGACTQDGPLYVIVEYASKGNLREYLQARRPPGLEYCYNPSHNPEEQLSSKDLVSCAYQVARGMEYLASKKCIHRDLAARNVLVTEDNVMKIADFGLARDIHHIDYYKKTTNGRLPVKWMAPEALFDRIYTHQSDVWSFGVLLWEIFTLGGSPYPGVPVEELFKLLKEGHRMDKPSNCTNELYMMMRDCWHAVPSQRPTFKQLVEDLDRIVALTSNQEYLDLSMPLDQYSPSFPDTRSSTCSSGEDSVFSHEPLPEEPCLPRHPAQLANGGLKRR
# Sequence of human Acetylcholinesterase (AChE), ACHE (gene 43) (P22303 whole entry, looked up): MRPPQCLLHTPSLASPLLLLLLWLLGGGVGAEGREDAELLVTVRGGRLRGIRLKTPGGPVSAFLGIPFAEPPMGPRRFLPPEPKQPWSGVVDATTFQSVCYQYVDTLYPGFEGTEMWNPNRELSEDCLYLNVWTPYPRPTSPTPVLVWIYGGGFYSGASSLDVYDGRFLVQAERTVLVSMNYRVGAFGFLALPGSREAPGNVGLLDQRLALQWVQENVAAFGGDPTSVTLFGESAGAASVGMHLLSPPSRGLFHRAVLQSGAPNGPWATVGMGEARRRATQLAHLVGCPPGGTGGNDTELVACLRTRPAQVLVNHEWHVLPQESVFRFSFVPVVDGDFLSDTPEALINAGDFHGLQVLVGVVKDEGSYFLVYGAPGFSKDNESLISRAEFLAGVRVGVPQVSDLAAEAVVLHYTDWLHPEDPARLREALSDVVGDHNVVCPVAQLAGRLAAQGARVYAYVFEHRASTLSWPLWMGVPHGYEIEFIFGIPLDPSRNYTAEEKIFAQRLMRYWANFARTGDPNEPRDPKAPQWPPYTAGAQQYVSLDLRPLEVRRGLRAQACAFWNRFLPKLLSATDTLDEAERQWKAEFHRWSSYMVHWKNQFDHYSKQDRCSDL
# Sequence of human Neonicotinoid receptor (NNR), CHRNA2 (gene 1135) (Q15822 whole entry, looked up): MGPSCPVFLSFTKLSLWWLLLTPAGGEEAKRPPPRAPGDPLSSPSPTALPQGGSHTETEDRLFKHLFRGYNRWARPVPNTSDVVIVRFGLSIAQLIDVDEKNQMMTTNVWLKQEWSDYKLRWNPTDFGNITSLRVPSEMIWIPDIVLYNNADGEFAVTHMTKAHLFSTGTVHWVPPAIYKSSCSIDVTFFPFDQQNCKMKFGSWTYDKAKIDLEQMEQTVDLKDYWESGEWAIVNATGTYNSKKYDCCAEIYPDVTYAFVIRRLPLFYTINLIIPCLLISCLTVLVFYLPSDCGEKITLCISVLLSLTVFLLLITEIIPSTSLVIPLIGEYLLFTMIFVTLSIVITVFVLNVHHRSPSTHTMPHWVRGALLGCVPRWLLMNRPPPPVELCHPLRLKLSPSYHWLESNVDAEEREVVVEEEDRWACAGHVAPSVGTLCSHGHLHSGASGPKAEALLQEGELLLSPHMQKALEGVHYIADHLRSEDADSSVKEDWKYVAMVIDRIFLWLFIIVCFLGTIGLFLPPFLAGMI
# Sequence of human AMP-activated Protein Kinase, alpha 1 (AMPKa1), PRKAA1 (gene 5562) (Q13131 whole entry, looked up): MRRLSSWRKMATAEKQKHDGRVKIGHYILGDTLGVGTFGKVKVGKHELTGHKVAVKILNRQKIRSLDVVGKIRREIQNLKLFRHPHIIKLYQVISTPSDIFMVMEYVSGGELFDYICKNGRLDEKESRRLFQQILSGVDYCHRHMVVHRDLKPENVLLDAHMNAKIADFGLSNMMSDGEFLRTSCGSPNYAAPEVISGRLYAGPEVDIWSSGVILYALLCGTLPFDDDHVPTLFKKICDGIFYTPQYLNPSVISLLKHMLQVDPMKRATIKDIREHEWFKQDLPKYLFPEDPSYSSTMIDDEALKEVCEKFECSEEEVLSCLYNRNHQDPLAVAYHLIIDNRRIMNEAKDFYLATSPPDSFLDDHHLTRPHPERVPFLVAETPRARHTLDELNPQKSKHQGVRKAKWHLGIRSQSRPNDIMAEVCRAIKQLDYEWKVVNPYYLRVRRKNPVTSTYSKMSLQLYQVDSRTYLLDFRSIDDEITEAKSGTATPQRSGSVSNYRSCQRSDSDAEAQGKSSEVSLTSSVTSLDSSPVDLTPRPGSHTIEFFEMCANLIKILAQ
compound,measurement,setting,value
CCCCCCCC(=O)O,AC50,[1],4.61 µM (active)
same,outcome,[2],inactive
same,outcome,[3],inactive
same,outcome,[4],inactive
same,outcome,[5],inactive
same,outcome,[6],inactive
same,AC50,[7],37.4 µM (active)
O=C(O)C(F)(F)C(F)(F)C(F)(F)OC(F)(C(F)(F)F)C(F)(F)F,outcome,[8],inactive
same,outcome,[9],inactive
O=S(=O)(OCC(F)(F)F)C(F)(F)C(F)(F)C(F)(F)C(F)(F)F,outcome,[8],inactive
same,outcome,[9],inactive
O=C(O)C(F)(F)OC(F)(F)C(F)(F)OC(F)(F)C(F)(F)OC(F)(F)C(F)(F)C(F)(F)C(F)(F)F,outcome,[8],inactive
same,outcome,[9],inactive
